Data published in PubChem BioAssay (NCI).
About 83,000 compounds went through this panel and 20% of them were active in at least one assay; those are over-represented in the sample as a whole.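 Cell lines were cultured in 96-well plates, exposed to a single compound concentration, and assessed for percent growth 48 hours later.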 A number with no mark means an inactive call. Activity calls are given as the source filed them. Rule for the calls: active = growth percent below 10; inactive = the rest.

What follows are compounds tested on HL-60(TB) leukemia (assay: NCI-60 one-dose screen, 48 h (100 = growth as untreated, 0 = no growth, -100 = all killed)). Details: 10 µM unless noted.

Row | SMILES | growth
1 | COc1ccc(C2=Nn3c(nnc3-n3nc(C)cc3C)SC2)cc1 | -29% (active)
2 | CC(=O)OCC(OC(C)=O)C(OC(C)=O)C(OC(C)=O)C(OC(C)=O)C(/C=N/Nc1ccccc1)=N/Nc1ccccc1 (stereo not drawn) | 59.4%
3 | C=CC(=O)Nc1cccc(Nc2nc(SC)nc(-c3cccc([N+](=O)[O-])c3)c2C#N)c1 | 63.4%
